This is an account of results in PubChem BioAssay (NCI).

The panel holds about 83,000 compounds, 20% with a hit somewhere; the sample as a whole holds those more often.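 96-well plates, one dose, 48 hours. Percent growth reported; active if below 10.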 The source made the active and inactive calls.

For this assay, the system named is HL-60(TB) leukemia. The experiment in a line: NCI-60 one-dose screen, 48 h (100 = growth as untreated, 0 = no growth, -100 = all killed). The note with it: 10 µM unless noted.
On to `CN(C)CCC(CCN(C)C)(C(=O)O)c1ccccc1`, for which the growth is 101% (inactive).

`CCN(CC)C12CCCCC1(C)C(C#N)(C#N)C(C#N)=C(N)O2` (centres undefined): the growth is 72.5% (inactive).

`Clc1ccc(Sc2nc(NC3CC3)nc(Sc3ccc(Cl)cc3)n2)cc1`: the growth is 60.9% (inactive).

In the case of `O=[N+]([O-])C1CC2C=CC1C2` (centres undefined), the growth was 97.6% (inactive).

Regarding `COc1ccc(-n2nc(C)c3c(Oc4ccc(NC(=O)Nc5c(Cl)cccc5Cl)cc4)ncnc32)cc1`, the growth is 100% (inactive).

With `Cn1c(I)c(C#C[Si](C)(C)C)c(=O)[nH]c1=O`, the growth is -67.8% (active).

Take `CCc1c(Nc2ccc(C)cc2)nc(N)[nH]c1=O`: the growth was 89.6% (inactive).

Regarding `COc1cccc(/C=C2/C(=O)N(Cc3ccco3)SC2=S)c1OC`, the growth was 94.5% (inactive).

Take `CC(C)C(=O)Nc1n[nH]c2cc(-c3cccc(NS(=O)(=O)C4CC4)c3)ccc12`: the growth was 64.3% (inactive).

As to `COc1ncnc2c(-c3ccccc3)cn(COCc3ccccc3)c12`, the growth is 53.1% (inactive).

For `Nc1nccc(Nc2ccccc2)n1`, the growth was 105% (inactive).

On to `C=C(C)[C@@H]1CC[C@]2(C(=O)NCCNCCNCCN)CC[C@]3(C)[C@H](CC[C@@H]4[C@@]5(C)CCC(=O)C(C)(C)[C@@H]5CC[C@]43C)[C@@H]12`, for which the growth was -35.6% [100 µM] (active).

Consider `C=CCSc1nnc(COc2ccc3c(C)c(Cc4ccccc4)c(=O)oc3c2C)o1`, for which the growth is 96.1% (inactive).

On to `CC(C)(C)OC(=O)N[C@@H](Cc1ccccc1)C(=O)N(Cc1ccccc1)C1(C(=O)NCc2ccccc2)CCN(Cc2ccccc2)CC1`, for which the growth is 7.23% (active).
